High-throughput results: PubChem BioAssay, several laboratories
S1P3 antag: antagonists of human S1P3 receptor; AID 485; CHO S1P3 NFAT-BLA reporter, FRET fluorescence, antagonist mode; actives 0.27% (n = 170,000); inhibition, % at 4.98 µM;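 active = inhibition above the plate cutoff, the mean inhibition of test wells on that plate plus 3 SD, cut at about 28% in these data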;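 also: cells challenged with S1P at its EC80 of 0.8 µM; blue over green emission ratio from cleaved BLA substrate after 4 h stimulation; 0% = S1P-stimulated wells and 100% = unstimulated DMSO-only wells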
Hsp70 activator: transcriptional activators of Hsp70 | HeLa Hsp70 promoter luciferase reporter, luminescence; scaled: vehicle 0, proteasome-inhibitor control 100% | activation, % at 10 µM | actives 0.04% (n = 200,000) | AID 1203;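 active = activation above the mean across all tested compounds plus 3 SD, cutoff set per campaign, cut at about 5.5% in these data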;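 also: 100% = MG132 at 30 µM as the positive control and 0% = DMSO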
HSF1 activator: increases HSF-1 driven luciferase reporter signal; NIH3T3-HGL HSF-1 luciferase reporter, MG132, 8 h; 100% = twice DMSO control signal; activation, % at 9 µM; actives 1.7% (n = 300,000); AID 504408;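 active = mean replicate activation of at least 50% with a set share of replicates each reaching 50%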;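 also: 0% = median of the neutral control wells and 100% = twice that signal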
S1P4 agonist: activates the human S1P4 receptor. AID 1509. S1P4-expressing cell line, agonist reporter assay. actives 0.35% (n = 220,000). activation, % at 4.98 µM; in the data active = activation above about 11%;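 also: 0% = DMSO vehicle and 100% = reference agonist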
Target sequence (O95977 whole entry, looked up): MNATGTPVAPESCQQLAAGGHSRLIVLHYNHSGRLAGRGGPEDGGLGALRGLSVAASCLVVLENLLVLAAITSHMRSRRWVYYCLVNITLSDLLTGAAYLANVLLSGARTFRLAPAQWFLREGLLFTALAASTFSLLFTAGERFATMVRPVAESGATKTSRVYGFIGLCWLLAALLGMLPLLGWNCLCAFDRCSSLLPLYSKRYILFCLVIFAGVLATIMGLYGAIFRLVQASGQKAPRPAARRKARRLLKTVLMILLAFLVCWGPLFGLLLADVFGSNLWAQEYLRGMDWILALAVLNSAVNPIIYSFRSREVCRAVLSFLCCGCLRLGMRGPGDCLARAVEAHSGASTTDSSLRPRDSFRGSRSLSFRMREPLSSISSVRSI
S1P4 antag: blocks the human S1P4 receptor; inhibition, % at 4.98 µM; AID 1510; S1P4-expressing cells, antagonist mode, reporter read-out; O95977; actives 0.26% (n = 220,000); in the data active = inhibition above about 29%;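 also: 0% = wells stimulated with agonist and 100% = vehicle wells without agonist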
HSF1 inh: HSF1 inhibition; NIH3T3-HGL HSE-luciferase, MG132-induced, luminescence 8 h; hits give low values; activity change, negative = inhibition, % at 7.5 µM (by protocol); actives 0.77% (n = 300,000);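 active = more than half of replicate wells show activity change below -50%, luminescence cut by over half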;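 also: luciferase reports HSF-1 transcriptional activity via heat shock element; 0% = median of DMSO wells and -100% = zero luminescence signal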
Starred values were filed as active, the others as inactive; . = no result shown. A selection: hits, their analogues and other compounds. The true share with any hit is near 2.9%.

SMILES	S1P3 antag	Hsp70 activator	HSF1 activator	S1P4 agonist	S1P4 antag	HSF1 inh
O=C(Nc1ccc(S(=O)(=O)NCC2CCCO2)cc1)c1ccccc1 (stereo unspecified)	3	0	-72	-1	-1	-65*
CCCCC(=O)NC(c1ccc(C(C)C)cc1)c1ccc2cccnc2c1O (stereo unspecified)	.	.	-43	.	.	-36
O=C(O)c1cc(S(=O)(=O)Nc2ccc3c(c2)OCCO3)c(Cl)cc1Cl	-1	0	-71	2	-9	-69*
CCOC(=O)CN1N=C(c2ccc(Cl)cc2)CCC1=O	.	.	16	.	.	-5
CCOC(=O)c1c(C)[nH]c(C(=O)COC(=O)C2=NNC(=O)CC2)c1C	-16	0	-83	1	0	-78*
CC1(C)CC(=O)C2=C(C1)N1C(=C(C#N)C2c2ccc(Cl)cc2)N=C(N)c2ccccc21 (stereo unspecified)	3	0	76*	1	4	54
O=[N+]([O-])c1cc(S(=O)(=O)NCCN2CCOCC2)ccc1Sc1nnnn1-c1ccccc1	2	0	10	2	9	2
CCCCn1c(N)c(N(CCC(C)C)C(=O)c2ccc3c(c2)OCO3)c(=O)[nH]c1=O	.	.	4	.	.	1
CCCCn1c(N)c(N(CC)C(=O)c2cc(S(=O)(=O)N3CCCCCC3)ccc2OC)c(=O)[nH]c1=O	.	.	-5	.	.	-2
Cc1cc(C(=O)CSc2nc3ccccc3o2)c(C)n1C1CC1	-14	0	63*	-1	-18	18
C/C(CC(=O)Nc1cccc2c1CCCC2)=N\NC(=O)c1cccc2ccccc12	8	0	1	0	-8	4
N#CC1=C(N)NC(SCc2ccc(F)cc2)=C(C#N)C12CCCCC2	.	0	166*	0	-7	119
Cc1cc(C)cc(-n2c3nc4ccccc4nc3c3c(=O)n(Cc4ccco4)cnc32)c1	.	0	119*	0	22	85
C=C(C(=O)c1ccccc1)C(c1ccccc1)C(C)C(=O)c1ccccc1 (stereo unspecified)	5	0	62*	-1	-8	47
CC(=O)/C(=C/c1ccccc1)C(=O)Nc1ccccc1C	-8	0	55*	0	-7	31
N#Cc1c2n(c(=S)n(-c3ccc(F)cc3)c1=O)CCCCC2	-7	0	-12	0	-4	5
CCn1cnc2cc(NCc3ccc(N(C)C)cc3)ccc21	-19	0	-44	-1	0	-25
O=C(Nn1cnnc1)c1ccccc1CCc1ccccc1	64*	0	4	-1	-8	0
CC1CCN(C(=O)c2ccc3c(Cl)c4c(nc3c2)CCCC4)CC1	-8	0	302*	0	7	194
COc1ccc(OC)c(NC(=O)C2CCCN(S(=O)(=O)c3c(C)nn(C)c3C)C2)c1 (stereo unspecified)	.	.	-78	.	.	-72*
COc1ccc(C2NC(=S)NC3=C2CCCC3=C2SCCS2)cc1 (stereo unspecified)	-18	0	-60	2	5	-56*
Cc1cccc(CC(=O)c2c[nH]c3ccccc23)c1	-10	.	12	-1	-7	11
Cc1nn(-c2ccccc2)c(N)c1N=Nc1ccc2ccccc2c1	13	0	78*	1	4	41
CCC(=O)N/C(N)=N/c1nc2ccccc2o1	-11	.	5	0	-17	2
CC1(C)CCCN(Cc2c(O)ccc3c(=O)c(-c4nc5ccccc5s4)c(N)oc23)C1	-3	.	79*	-2	2	52
SMILES	S1P3 antag	Hsp70 activator	HSF1 activator	S1P4 agonist	S1P4 antag	HSF1 inh
COc1ccccc1C(=O)NNC(=O)CCC(=O)NCc1ccccc1	.	.	-4	.	.	-3
CN1CCN(C(=O)c2ccc(CS(=O)(=O)c3c(Cl)cccc3Cl)o2)CC1	-7	0	-9	1	-11	-2
O=C(NCC1CC1)c1ccc2c3n(nc2c1)-c1ccccc1CO3	.	.	58*	.	.	30
CC(C)CCN(C(=O)Nc1ccc(Cl)cc1)C1CCN(C(C)C)CC1	-5	0	18	0	0	7
O=C1/C(=C/c2ccccn2)COc2ccccc21	-14	0	24	-2	7	0
FC(F)(F)c1cnc(Sc2nnc(-c3cccs3)n2CC2CCCO2)c(Cl)c1 (stereo unspecified)	.	1	19	0	6	-5
